Laboratory results from ChEMBL document CHEMBL1961873, “Compounds: GSK PKIS; Assays: Nanosyn kinase panel” (2012).

Molecular target: T1, Ephrin type-B receptor 3 (Homo sapiens) (UniProt P54753)
T1 sequence (whole entry): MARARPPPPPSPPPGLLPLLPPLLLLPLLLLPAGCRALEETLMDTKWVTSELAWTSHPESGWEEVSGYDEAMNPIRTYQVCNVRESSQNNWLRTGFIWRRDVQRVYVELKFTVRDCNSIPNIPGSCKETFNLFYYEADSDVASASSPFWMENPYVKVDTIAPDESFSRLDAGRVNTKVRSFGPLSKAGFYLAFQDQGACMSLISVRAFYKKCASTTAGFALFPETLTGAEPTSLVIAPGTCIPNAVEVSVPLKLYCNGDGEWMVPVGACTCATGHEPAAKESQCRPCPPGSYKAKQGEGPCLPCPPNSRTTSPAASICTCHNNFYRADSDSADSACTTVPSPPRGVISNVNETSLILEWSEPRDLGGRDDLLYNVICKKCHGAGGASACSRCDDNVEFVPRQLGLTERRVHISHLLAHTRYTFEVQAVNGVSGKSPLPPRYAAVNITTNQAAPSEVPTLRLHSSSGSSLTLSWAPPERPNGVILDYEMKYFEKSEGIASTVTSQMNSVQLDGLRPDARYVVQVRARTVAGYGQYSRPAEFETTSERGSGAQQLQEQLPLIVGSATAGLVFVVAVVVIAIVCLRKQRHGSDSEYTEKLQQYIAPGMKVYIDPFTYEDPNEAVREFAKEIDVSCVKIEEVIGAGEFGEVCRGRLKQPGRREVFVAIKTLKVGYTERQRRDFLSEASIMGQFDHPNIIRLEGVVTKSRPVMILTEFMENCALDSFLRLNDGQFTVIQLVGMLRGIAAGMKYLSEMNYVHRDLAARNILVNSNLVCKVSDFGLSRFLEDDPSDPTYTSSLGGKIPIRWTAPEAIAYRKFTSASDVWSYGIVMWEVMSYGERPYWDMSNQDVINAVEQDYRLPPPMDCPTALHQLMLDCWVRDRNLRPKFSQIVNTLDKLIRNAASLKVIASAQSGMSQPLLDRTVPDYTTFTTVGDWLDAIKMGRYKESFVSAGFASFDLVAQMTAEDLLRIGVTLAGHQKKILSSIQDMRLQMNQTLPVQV
Details: at 1 µM
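Further: values are mean percent inhibition of EPHB3 from the GSK PKIS screening panel.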

Row | SMILES | inhibition
1 | Fc1ccc(-c2cc(-c3c[nH]nc3-c3ccccn3)ccn2)cc1 | 4.44%
2 | Clc1ccc(-c2nn3ncccc3c2-c2ccnc(Nc3ccccc3)n2)cc1 | 5.92%
3 | CC1=C(C(=O)Nc2cc(Cl)c3[nH]ncc3c2)C(c2ccc(C(F)(F)F)cc2)CC(=O)N1 (stereo not drawn) | 2.94%
4 | CC(C)(CO)CNC(=O)c1ccc2c(c1)/C(=N/Nc1ccc(S(N)(=O)=O)cc1)C(=O)N2 | 0.79%
5 | COc1cccc(-c2c[nH]c3c(N/N=C/c4ccncc4)ncnc23)c1 | -5.7%
6 | Cc1ccc(O)cc1Nc1ccnc2cc(-c3ccccn3)ccc12 | 53.3%
7 | Cc1cccc2c1NC(=O)/C2=N\Nc1ccc(S(N)(=O)=O)cc1 | 2.12%
8 | CN1CCC(n2cnc(-c3ccc(F)cc3)c2-c2ccnc(Nc3ccccc3)n2)CC1 | 2.3%
9 | COc1ccc2[nH]c3c4[nH]c5ccc(OC)cc5c4c4c(c3c2c1)C(=O)NC4=O | -4.62%
10 | CNC(=O)c1cncc(/C=C/c2ccccc2Cl)c1 | 1.05%
11 | COC(=O)Nc1nc2ccc(Oc3ccc(NC(=O)Nc4cccc(Cl)c4)cc3)cc2[nH]1 | 5.18%
12 | COc1ccc(-c2cc(-c3c[nH]nc3-c3ccccn3)ccn2)cc1 | 2.2%
13 | CCn1c(-c2nonc2N)nc2ccccc21 | 2.17%
14 | COc1ccc(CNC(=O)c2ccc(-c3cc(-c4nnc(C)o4)ccc3C)cc2)cc1 | 0.39%
15 | Fc1cccc(COc2ccc(Nc3ncnc4sc(-c5ccco5)cc34)cc2Cl)c1 | 4.99%
16 | CCn1c(-c2nonc2N)nc2c(C#CC(C)(C)O)ncc(OC3CCNCC3)c21 | 4.06%
17 | CNC(=O)c1cc(-c2ccc(F)cc2)cc(-c2ccc(S(=O)(=O)N3CCCC3)cc2)c1N | 3.7%

Row | SMILES | inhibition
18 | COc1cc(N2CCN(C(C)C)CC2)ccc1Nc1nc(Nc2ccc(F)cc2C(N)=O)c2cc[nH]c2n1 | 2.03%
19 | CCn1c(-c2nonc2N)nc2cnc(Oc3cccc(NC(=O)c4ccc(N(C)C)cc4)c3)cc21 | 3.26%
20 | COc1ccc2c(-c3ccnc(Nc4cccc(OC(F)(F)F)c4)n3)cnn2n1 | 5.86%
21 | NS(=O)(=O)c1ccc(N/N=C2\C(=O)Nc3ccc4ncccc4c32)cc1 | -3.76%
22 | O=C(Nc1n[nH]c2cc(-c3ccc(F)cc3)ccc12)C1CC1 | 1.87%
23 | c1cc(-c2cnn3nc(N4CCOCC4)ccc23)nc(NC2CC2)n1 | 3.96%
24 | CCc1nn2ncccc2c1-c1ccnc(NC2CC2)n1 | 3.88%
25 | CN1CCC(n2cnc(-c3ccc(F)cc3)c2-c2ccnc(N)n2)CC1 | 1.1%
26 | COc1ccc(-c2cc3c(N)ncnc3o2)cc1 | 0.05%
27 | COc1ccc(-c2oc3ncnc(N)c3c2-c2ccc(NC(=O)Nc3cc(C(F)(F)F)ccc3F)cc2)cc1 | 99.7%
28 | COc1cc(Nc2nccc(Nc3ccc4c(C)n[nH]c4c3)n2)cc(OC)c1OC | 0.24%
29 | COC(=O)c1sc(-n2cnc3cc(OC)c(OC)cc32)cc1OCc1ccccc1C(F)(F)F | 6.47%
30 | N#Cc1c(NC(=O)c2ccc(F)cc2)sc2c1CCCC2 | 3.74%
31 | NS(=O)(=O)c1ccc(Nc2ncc(-c3ccccc3)o2)cc1 | 3.33%
32 | CCn1cc(-c2ccnc3[nH]ccc23)c(-c2cccc(NC(=O)Nc3ccc(OCc4ccccc4)cc3)c2)n1 | 0.9%
33 | c1ccc(-c2nc3n(c2-c2ccc4c(c2)OCO4)CCC3)nc1 | -0.67%
